These results are taken from PubChem BioAssay.

Test [1] concerns Wnt5a (protein binding on small-molecule microarray). Nature of the test: small molecules binding Wnt5a protein – biophysical, small-molecule microarray, 635/667 nm fluorescence, primary screen (AID 1142).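 Further: fluorescence read at 667 nm with signal to noise per printed feature.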 Particulars: 635 nm fluorescence, higher = more signal.
Test [2] can be described thus: ATP-based viability of Huh7 replicon cells – cell-based, CellTiter-Glo luminescence, basal, 48 h, cytotoxicity control for HCV replication inhibitor project, primary screen (AID 1143).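 Further: Huh7 hepatoma cells carrying a hepatitis C replication reporter with no stimulus; test concentration not given here.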 Particulars: higher = more signal, called active from +8 up or from −8 down. For orientation: In antiviral work, replicon cells carry a viral genome segment that copies itself.
Test [3] is described as follows: Pseudomonas biofilm growth suppression – PAO1 strain, BacTiter-Glo luminescence, LB-PBS, primary screen (AID 1144). Particulars: P. aeruginosa PAO1 biofilm, 12 h, higher = more signal.
Test [4] is described as follows: basal CRE-LacZ reporter activity in PC12 – cell-based, unstimulated, primary screen (AID 1145). Particulars: no forskolin, luminescence, 4.5 h, higher = more signal, called active from +8 up or from −8 down.
A short description of test [5]: forskolin-driven CRE-LacZ activity in PC12 – cell-based, CRE-LacZ reporter, forskolin-stimulated, primary screen (AID 1146).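 Further: PC12 cells with 6xCRE LacZ reporter stimulated by forskolin 10 µM; beta-galactosidase reporter signal reflecting CREB driven transcription.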 The note with it: luminescence, 4.5 h, higher = more signal, called active from +8 up or from −8 down.
For test [6], the target named is Streptavidin (Streptomyces avidinii) (UniProt P22629). Put plainly: compounds binding control protein streptavidin – biophysical, small-molecule microarray, 635/667 nm fluorescence, artefact control for SMM compound annotation, primary screen (AID 1147).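 Further: signal reflects streptavidin binding to arrayed compounds as a control protein.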 Particulars: higher = more signal.
Test [7] can be described thus: probe aInhba binding on compound microarray – biochemical, small-molecule microarray, 635/667 nm fluorescence, primary screen (AID 1148).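 Further: score merges 667nm spot fluorescence with signal-to-noise for antibody binding to printed compounds.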 Particulars: higher = more signal.
For test [8], the target named is Torsin-1A (Homo sapiens) (UniProt O14656). Nature of the test: TOR1A wild-type binding on microarray – cell lysate, small-molecule microarray, lysate, 635/667 nm, primary screen (AID 1149). The note with it: COS7 hTOR1A-WT lysate, 635 nm fluorescence, higher = more signal.
For test [9] the target is unchanged. Nature of the test: torsin A mutant lysate binding on microarrays – cell lysate, small-molecule microarray, COS7 lysate, 635/667 nm fluorescence, primary screen (AID 1150).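 Further: score pools 667 nm emission and signal to noise measuring lysate protein binding.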 Particulars: COS7 hTOR1A mutant lysate, 635 nm fluorescence, higher = more signal.
Test [10] deals with Sonic hedgehog protein (Shh). Put plainly: Sonic hedgehog microarray binding compounds – biochemical, small-molecule microarray, 635/667 nm fluorescence, primary screen (AID 1151).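 Further: Shh protein binding to compounds spotted on small-molecule microarray slides; score combines spot fluorescence intensity with signal-to-noise across triplicate slides.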 Particulars: 635 nm fluorescence, higher = more signal.
Test [11] can be described thus: optical density shifts of acrAB sulA E. coli – strain DRC41, OD650, 48 h, E. coli filamentation inducer project, primary screen (AID 1152).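 Further: E. coli MC1000 strain DRC41 lacking acrAB efflux pump and sulA.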 Particulars: higher = more signal, called active from +8 up or from −8 down.
Test [12] can be described thus: probe aLefty1 binding on compound microarray – biochemical, small-molecule microarray, 635/667 nm fluorescence, primary screen (AID 1153).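 Further: score merges spot fluorescence with signal-to-noise ratio from the scanned slide images.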 The note with it: higher = more signal.
Test [13] can be described thus: plasmodial surface anion channel blockers, osmotic lysis – cell-based, P. falciparum Indochina, OD700, 1 h, primary screen (AID 1154). The note with it: P. falciparum Indochina infected RBC osmotic lysis, higher = more signal, called active from +8 up or from −8 down.
Test [14] in a line: plasmodial surface anion channel blockers, osmotic lysis – cell-based, P. falciparum Indochina, OD700, 2 h, primary screen (AID 1155).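 Further: lysis reports solute entry through the parasite surface anion channel PSAC.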 The note with it: P. falciparum Indochina infected erythrocytes, higher = more signal, called active from +8 up or from −8 down.
Test [15] in a line: changes in parasitized red cell lysis, either direction – P. falciparum Indochina, OD700, 3 h, PSAC antagonist project, primary screen (AID 1156). The note with it: P. falciparum-infected erythrocytes, osmotic lysis, higher = more signal, called active from +8 up or from −8 down.
A short description of test [16]: plasmodial surface anion channel blockers, osmotic lysis – cell-based, P. falciparum Indochina, OD700, 18 h, primary screen (AID 1157). Particulars: P. falciparum Indochina infected erythrocytes, osmotic lysis OD700, 18 h; higher = more signal, called active from +8 up or from −8 down.
Test [17] is described as follows: S6 kinase pathway phospho-S6 level changes – cell-based, A549, cytoblot, luminescence, serum-stimulated, primary screen (AID 1158).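 Further: serum-stimulated A549 lung adenocarcinoma cells; signal is phosphorylated S6 detected by cytoblot immunostaining with HRP secondary.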 Particulars: 5 h, higher = more signal.
The target of test [18] is NADPH oxidase 2 (Homo sapiens) (UniProt P04839). Nature of the test: compounds shifting NOX2 Amplex Red fluorescence – cell-based, HEK293-NOX2, PMA-stimulated, NOX inhibitor project, primary screen (AID 1159). Further: test concentration not given here. Particulars: 45 min, higher = more signal, called active from +8 up or from −8 down.
Test [19] concerns the target NADPH oxidase 4 (Homo sapiens) (UniProt Q9NPH5). Put plainly: compounds shifting NOX4 Amplex Red fluorescence – cell-based, HEK293-NOX4, tetracycline-induced, NOX inhibitor project, primary screen (AID 1160). Particulars: HEK293-NOX4, Amplex Red H2O2 fluorescence, 45 min; higher = more signal, called active from +8 up or from −8 down.
Test [20] deals with NADPH oxidase 5 (Homo sapiens) (UniProt Q96PH1). Put plainly: compounds shifting NOX5 Amplex Red fluorescence – cell-based, HEK293-NOX5, NOX inhibitor project, primary screen (AID 1161). Particulars: HEK293-NOX5, ionomycin, 45 min, higher = more signal.

Activity calls are given as the source filed them. Unless noted, how the calls were made is not given here.

Sequence of NADPH oxidase 2 (Homo sapiens) (P04839 whole entry, looked up): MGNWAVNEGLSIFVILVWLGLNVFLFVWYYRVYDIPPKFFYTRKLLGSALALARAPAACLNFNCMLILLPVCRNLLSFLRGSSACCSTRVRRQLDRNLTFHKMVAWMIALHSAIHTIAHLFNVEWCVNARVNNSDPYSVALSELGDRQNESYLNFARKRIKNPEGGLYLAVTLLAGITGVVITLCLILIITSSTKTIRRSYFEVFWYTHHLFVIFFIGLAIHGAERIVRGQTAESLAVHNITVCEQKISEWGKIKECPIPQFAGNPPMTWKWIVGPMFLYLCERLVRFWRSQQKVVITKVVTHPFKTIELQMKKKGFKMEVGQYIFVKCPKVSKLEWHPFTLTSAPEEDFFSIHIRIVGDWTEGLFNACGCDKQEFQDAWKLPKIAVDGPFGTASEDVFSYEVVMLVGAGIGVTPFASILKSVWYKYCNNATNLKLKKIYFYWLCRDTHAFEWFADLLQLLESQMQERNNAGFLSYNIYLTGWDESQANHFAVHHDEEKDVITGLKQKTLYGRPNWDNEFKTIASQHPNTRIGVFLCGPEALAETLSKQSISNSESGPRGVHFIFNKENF
Sequence of NADPH oxidase 5 (Homo sapiens) (Q96PH1 whole entry, looked up): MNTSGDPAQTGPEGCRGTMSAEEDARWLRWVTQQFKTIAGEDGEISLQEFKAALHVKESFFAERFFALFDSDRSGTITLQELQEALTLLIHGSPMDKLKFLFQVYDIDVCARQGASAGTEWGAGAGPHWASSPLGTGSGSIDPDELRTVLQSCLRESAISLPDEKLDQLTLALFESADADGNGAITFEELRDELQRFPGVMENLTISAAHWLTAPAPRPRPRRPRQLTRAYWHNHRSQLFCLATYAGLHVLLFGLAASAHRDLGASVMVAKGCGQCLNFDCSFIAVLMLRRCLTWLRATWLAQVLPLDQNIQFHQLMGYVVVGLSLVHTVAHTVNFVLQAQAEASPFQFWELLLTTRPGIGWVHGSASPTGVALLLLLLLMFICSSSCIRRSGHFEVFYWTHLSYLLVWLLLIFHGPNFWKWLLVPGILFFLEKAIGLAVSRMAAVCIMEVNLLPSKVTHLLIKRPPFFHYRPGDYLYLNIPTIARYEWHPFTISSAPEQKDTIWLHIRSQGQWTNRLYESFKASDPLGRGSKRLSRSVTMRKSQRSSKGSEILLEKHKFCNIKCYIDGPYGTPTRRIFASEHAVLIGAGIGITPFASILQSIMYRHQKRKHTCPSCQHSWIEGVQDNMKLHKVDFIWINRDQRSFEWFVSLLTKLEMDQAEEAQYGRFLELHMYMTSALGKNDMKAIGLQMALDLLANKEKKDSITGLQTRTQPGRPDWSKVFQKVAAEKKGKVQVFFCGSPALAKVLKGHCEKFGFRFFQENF
Sequence of Streptavidin (Streptomyces avidinii) (P22629 whole entry, looked up): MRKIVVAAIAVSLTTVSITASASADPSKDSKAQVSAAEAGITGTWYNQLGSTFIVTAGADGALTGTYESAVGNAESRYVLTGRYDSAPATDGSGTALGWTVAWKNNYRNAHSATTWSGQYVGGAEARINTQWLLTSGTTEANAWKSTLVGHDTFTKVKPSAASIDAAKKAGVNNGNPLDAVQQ
Sequence of NADPH oxidase 4 (Homo sapiens) (Q9NPH5 whole entry, looked up): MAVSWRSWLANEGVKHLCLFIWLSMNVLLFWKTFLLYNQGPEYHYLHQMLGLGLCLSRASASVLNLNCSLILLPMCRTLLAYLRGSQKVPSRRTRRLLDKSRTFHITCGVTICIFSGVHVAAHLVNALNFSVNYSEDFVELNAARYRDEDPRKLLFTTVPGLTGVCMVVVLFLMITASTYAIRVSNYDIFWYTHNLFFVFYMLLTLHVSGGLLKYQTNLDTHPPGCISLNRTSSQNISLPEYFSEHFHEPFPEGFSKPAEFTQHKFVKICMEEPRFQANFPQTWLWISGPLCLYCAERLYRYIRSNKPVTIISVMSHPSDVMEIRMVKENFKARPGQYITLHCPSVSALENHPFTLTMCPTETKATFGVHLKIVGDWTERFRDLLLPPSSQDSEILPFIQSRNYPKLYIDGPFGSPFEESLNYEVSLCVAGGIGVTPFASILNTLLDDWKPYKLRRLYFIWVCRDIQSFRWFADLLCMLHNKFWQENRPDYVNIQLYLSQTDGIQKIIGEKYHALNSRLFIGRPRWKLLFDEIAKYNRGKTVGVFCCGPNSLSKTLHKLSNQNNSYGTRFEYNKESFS
Sequence of Torsin-1A (Homo sapiens) (O14656 whole entry, looked up): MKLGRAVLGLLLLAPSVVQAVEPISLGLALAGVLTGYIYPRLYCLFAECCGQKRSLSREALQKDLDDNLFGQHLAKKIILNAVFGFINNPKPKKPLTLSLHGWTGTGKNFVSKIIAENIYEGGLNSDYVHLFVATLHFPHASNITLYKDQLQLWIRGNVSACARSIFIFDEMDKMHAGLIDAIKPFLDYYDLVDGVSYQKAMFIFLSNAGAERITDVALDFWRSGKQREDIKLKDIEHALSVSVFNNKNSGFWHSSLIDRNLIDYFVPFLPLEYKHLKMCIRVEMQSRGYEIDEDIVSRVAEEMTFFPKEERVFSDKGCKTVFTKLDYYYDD

`CO[C@@H]1COC(=O)CC=C[C@H](C)[C@H](OC)COC(=O)[C@@H]2CCCN2C(=O)CC=C[C@H]1C`: the composite z-score was 0.0408 in [1]; -0.0406 in [6]; -0.0112 in test [7]; 0.719 in test [8]; 1.22 in [9]; 1.83 in test [10]. For the same compound, in test [12], the composite z-score is -0.276. Further, the z-score in [2] is -0.754 (inactive); in [3], 0.243 (inactive); in test [4], 0.609 (inactive); in test [5], -0.628 (inactive); in test [11], -0.2 (inactive); in test [13], 0.521 (inactive). In addition, the z-score in test [14] is 0.457 (inactive); in test [15], -0.0249 (inactive); in test [16], 0.158 (inactive); in test [17], -0.0291; in test [18], 1.18 (inactive); in test [19], -0.686 (inactive). Further, the z-score in test [20] was 0.294.
Take `O=C1CCCC=C1C(O)COCc1ccccc1` (stereo not given): the composite z-score in test [1] is 0.154; in [6], 1.42; in test [7], -0.238; in test [8], -0.465; in test [9] it was -0.0394; in [10], 0.124. The composite z-score in test [12] is -0.194. Further, the z-score was 0.78 (inactive) in test [2]; 0.616 (inactive) in test [3]; 0.109 (inactive) in test [4]; 0.0658 (inactive) in [5]; -0.245 (inactive) in test [11]; 0.782 (inactive) in test [13]. Besides, the z-score in test [14] was 0.36 (inactive); in test [15], -0.0291 (inactive); in test [16] it was -0.0223 (inactive); in test [17] it was -0.338; in test [18], 0.237 (inactive); in test [19], 0.733 (inactive). For the same compound, the z-score in [20] was 0.63.
As to `CC(CCN1CCCCc2nc(C)c(C)cc21)=NO[C@H](C)c1cn([C@@H]2COC[C@H]2O)nn1`, the composite z-score in test [1] is 0.229; in test [6], 1.12; in test [7] it was -0.0701; in test [8], 2.71; in [9], 2.5; in [10], 2.01. In addition, the composite z-score in [12] is -0.0088. For the same compound, the z-score is -0.216 (inactive) in test [2]; 0.184 (inactive) in [3]; -0.482 (inactive) in [4]; -0.445 (inactive) in test [5]; 0.431 (inactive) in [11]; 0.682 (inactive) in test [13]. Moreover, the z-score was 0.406 (inactive) in test [14]; 0.116 (inactive) in [15]; 0.342 (inactive) in test [16]; -0.363 in [17]; -0.526 (inactive) in test [18]; 0.167 (inactive) in [19]. Besides, the z-score in test [20] is -0.376.
Regarding `CON=C(C)CCN1CCCc2nc(C)c(C)cc21`, the composite z-score was 0.377 in test [1]; 0.286 in test [6]; -0.0645 in test [7]; -0.209 in test [8]; 0.23 in test [9]; 1.07 in test [10]. Further, the composite z-score in test [12] was -0.0601. Further, the z-score in test [2] was 0.258 (inactive); in test [3], 0.128 (inactive); in test [4], 0.345 (inactive); in test [5] it was -0.0543 (inactive); in test [11] it was -2.33 (inactive); in test [13], 1.03 (inactive). Besides, the z-score was 0.498 (inactive) in test [14]; 0.619 (inactive) in [15]; 0.49 (inactive) in test [16]; -0.621 in test [17]; -1.52 (inactive) in [18]; -1.06 (inactive) in test [19]. For the same compound, the z-score in test [20] was -0.493.
Regarding `CCN1C(=O)[C@H]2[C@H]3[C@H](O)[C@H](O)CC(=NO[C@@H](C)c4cc(-c5c(C)cc(C)cc5C)no4)[C@@H]3CC[C@H]2C1=O`, the composite z-score was found to be 0.266 in test [1]; 0.203 in [6]; 0.0756 in [7]; 1.22 in test [8]; 1.33 in test [9]; 1.15 in [10]. In test [12], the composite z-score is -0.103. Besides, the z-score in test [2] was -1.74 (inactive); in test [3], 0.847 (inactive); in [4], 2.08 (inactive); in [5] it was 0.205 (inactive); in test [11], 0.663 (inactive); in test [13], 2.34 (inactive). In addition, the z-score in [14] was 0.496 (inactive); in test [15] it was 0.504 (inactive); in [16], 0.588 (inactive); in test [17] it was -0.428; in test [18] it was 0.204 (inactive); in test [19], 0.175 (inactive). The z-score in [20] is 0.211.
Turning to `COC(=O)CC=C[C@@H](C)[C@@H](C=NOC[C@@H](C)[C@H](OCc1ccccc1)C(C)C)OC`, the composite z-score in test [1] is 0.0814; in [6] it was -0.437; in [7], -0.161; in [8], 0.155; in [9], -0.0103; in [10], 0.359. This compound also came in with a composite z-score in [12] of -0.29. In addition, the z-score in test [2] is -0.112 (inactive); in test [3] it was -0.0142 (inactive); in test [4], 0.848 (inactive); in test [5] it was 0.0112 (inactive); in test [11], 0.14 (inactive); in test [13], 2.17 (inactive). The z-score is 0.319 (inactive) in test [14]; -0.728 (inactive) in [15]; -0.0741 (inactive) in test [16]; 0.391 in test [17]; 0.64 (inactive) in [18]; -0.614 (inactive) in test [19]. In addition, in test [20], the z-score is -2.2.
Turning to `O=C1C2=CC[C@H]3C(=O)N(c4ccc(F)cc4F)C(=O)[C@H]3[C@H]2[C@H](O)[C@@H]2O[C@H]12`, the composite z-score in test [1] is 0.28; in [6], 0.447; in [7], -0.0221; in test [8], 0.528; in test [9] it was 0.308; in test [10], 0.389. Besides, the composite z-score in [12] turned out to be 0.558. For the same compound, the z-score in test [2] was 0.612 (inactive); in [3], -0.845 (inactive); in [4] it was -0.202 (inactive); in test [5] it was 0.305 (inactive); in test [11], -0.138 (inactive); in test [13], -0.487 (inactive). The z-score was -0.122 (inactive) in [14]; -0.708 (inactive) in test [15]; -0.0627 (inactive) in [16]; 0.311 in [17]; 0.0832 (inactive) in test [18]; 0.0553 (inactive) in test [19]. The z-score in test [20] was -0.191.
As for `COc1ccc2c(c1)O[C@@H](c1cccc(C(F)(F)F)c1)[C@H](O)C2=O`, the composite z-score in test [1] was 0.104; in test [6], 0.562; in [7], -0.0645; in test [8] it was -0.0248; in test [9], 0.215; in [10], 0.37. The same compound came in with a composite z-score in test [12] of 0.0328. Further, the z-score in test [2] is -2.98 (inactive); in [3], -0.837 (inactive); in test [4], 2.27 (inactive); in test [5] it was -0.892 (inactive); in [11], 0.706 (inactive); in test [13] it was 2.08 (inactive). Further, the z-score was 0.18 (inactive) in test [14]; 1.19 (inactive) in [15]; 0.347 (inactive) in test [16]; 1.15 in [17]; 0.00989 (inactive) in test [18]; 0.123 (inactive) in [19]. The z-score in [20] was -0.44.
